Screens from PubChem.
A selection: hits, their analogues and other compounds. The true share with any hit is near 17%.
HepG2 viability: qHTS for Inhibitors of TGF-b: Cytotox Counterscreen | HepG2 CAGA-GFP viability, ATP luminescence, 18 h | Potency, µM (highest dose often 46.1 µM), inactives show at the highest dose activity change, negative = cytotoxicity, actives largely listed as cytotoxic | actives 0.76% (n = 410,000) | AID 588856, 2011
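CellTiter-Glo luminescence gave cytotoxicity after 18 hours at 37 degrees C. The cells were HepG2 CAGA-GFP in 1% FBS DMEM, stimulated with 500 pg/mL TGF-beta after compound addition. %Activity was normalised to no-cell wells (complete cell-killing) and DMSO (no toxicity), and curves were fitted and classified.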
TGFb inhibitor: qHTS for Inhibitors of TGF-b. actives 1.2% (n = 410,000). HepG2 CAGA-GFP TGF-b/SMAD3 reporter, GFP fluorescence, 18 h; TGF-beta stimulated, 500 pg/mL final. Potency, µM (top dose mostly 46.1 µM), inactives show at the top dose activity, negative = inhibition, most hits filed as inhibitors; note: % is set by controls: 0 for no effect and ±100 for the full control effect; nearly all actives have a fitted effect of over 65% in size
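First, reporter cells (HEPG2 CAGA-GFP) rested 2 h at 37 degrees C. Next, compounds were pinned in and TGF-beta added to 500 pg/mL final. After 18 h, GFP was imaged per cell and summed per well.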
HT1080-NT tox: qHTS for induction of synthetic lethality in tumor cells producing 2HG: qHTS for the HT-1080-NT fibrosarcoma cell line; HT-1080-NT fibrosarcoma viability, CellTiter-Glo ATP luminescence, 48 h; Potency, µM (doses to about 46.1 µM), for the others: top-dose activity, negative = less viability, usual class: cytotoxic; actives 1.6% (n = 360,000); AID 686970, 2013;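 note: NT is the 2HG producing partner of a matched IDH1 knockdown line; 0% = DMSO-treated cells and -100% = media-only wells without cells; nearly all actives have a fitted effect of over 55% in size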
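A 48-hour cytotoxicity screen used HT-1080-NT cells plated 2 hours before compound delivery. ATP-based CellTiter-Glo luminescence measured viability, normalized to DMSO and no-cell controls.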
DT40 TDP1 CPT: qHTS for Inhibitors of human tyrosyl-DNA phosphodiesterase 1 (TDP1): qHTS in cells in presence of CPT; actives 12% (n = 420,000); Potency, µM (series often up to 46.2 µM), for the others: top-dose activity change, negative = growth inhibition, hits mostly inhibitors; chicken DT40 Tdp1-/-;hTDP1 cells + 20 nM CPT, ATP luminescence, 48 h; AID 686979, 2013; note: % is set by controls: 0 for no effect and ±100 for the full control effect; nearly all actives have a fitted effect of over 55% in size
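Chicken DT40 Tdp1-/- cells complemented with human TDP1, 400 cells/well, exposed to compounds plus 20 nM camptothecin for at least 48 h at 37 C; viability read as ATP content by CellTiter-Glo luminescence.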
HT1080 IDH1KD tx: qHTS for induction of synthetic lethality in tumor cells producing 2HG: qHTS for the HT-1080-IDH1KD cell line; HT-1080 IDH1 knockdown viability, ATP luminescence, 48 h; Potency, µM (doses to about 46.1 µM), for inactives: top-dose activity, negative = toxicity, hits mostly cytotoxic; actives 2% (n = 360,000);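 note: 0% = DMSO wells and -100% = cell-free medium wells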
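Luminescent ATP read-out (CellTiter-Glo, 10 min at room temperature) after 48 h compound exposure at 37 °C gave viability of IDH1-knockdown HT-1080 cells. Activity was normalised to DMSO and cell-free wells, then fitted as concentration-response curves.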
DT40 TDP1 no CPT: qHTS for Inhibitors of human tyrosyl-DNA phosphodiesterase 1 (TDP1): qHTS in cells in absence of CPT; DT40 Tdp1-/- hTDP1 cells, no CPT, ATP luminescence, 48 h; Potency, µM (doses to about 46.2 µM), without a hit: at the highest dose activity change, negative = growth inhibition, most hits filed as inhibitors; actives 15% (n = 420,000); AID 686978, 2013; note: % is set by controls: 0 for no effect and ±100 for the full control effect; nearly all actives have a fitted effect of over 55% in size
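DT40 Tdp1-/-;hTDP1 cells, no CPT (DMSO vehicle only), 400 cells/well; compounds pin-transferred; ≥48 hr, 37 °C; CellTiter-Glo 30 min RT dark, luminescence read.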
An asterisk follows results filed as active; ? = inconclusive; nt = no result shown; ! = a repeat was not active. Calls come from the whole dose curve; as a rule, active = well fitted curve in the direction sought with a large enough effect; inconclusive = small, poorly fitted or top-dose-only effect, or another doubt; inactive = no such curve, though single readings can be large; an effect the other way counts as inactive or inconclusive. Potency is the fitted concentration of half-maximal effect.

SMILES | HepG2 viability | TGFb inhibitor | HT1080-NT tox | DT40 TDP1 CPT | HT1080 IDH1KD tx | DT40 TDP1 no CPT
CCc1nc(SCc2ccc(OCC(C)C)cc2)n[nH]1 | -30% | -20% | -28% | 4.6µM* | ? | ?
CC1=C(c2ccc(C)cc2)S(=O)(=O)NC1=NCCCN1CCN(c2ccc(F)cc2)CC1 | -27% | ? | nt | 15µM* | nt | 15µM*
Cc1ccc(-n2nc3c(=O)n(CCCC(=O)NCC(C)c4ccccc4)nc(C)c3c2C)cc1 (stereo not drawn) | -18% | -22% | -10% | ? | -7% | 15µM*
Cc1cc(C(=O)Nc2ncn(Cc3ccc(F)cc3)n2)ccc1[N+](=O)[O-] | -16% | -9% | 4% | 11% | 3% | 15%
CCCNC(=O)C1(C)CCN(Cc2ccc(OC)c3ccccc23)C1 (stereo not drawn) | -12% | 34% | -15% | ? | -9% | 21µM*
Cc1ccc(-n2ncc3c(NC4CCCCC4)ncnc32)cc1 | -4% | 17% | nt | ? | nt | 21µM*
CCC1CCCCN1CCCNC(=O)c1ccc(N2CCCC2=O)cc1 (stereo not drawn) | 6% | 19% | 6% | 1% | 0% | 15%
CC(=O)c1c(C)nn(CC(O)Cn2c3c(c4cc(C)ccc42)CCCC3=O)c1C (stereo not drawn) | -24% | -18% | -3% | ? | -4% | ?
CC1=NN(C(N)=S)C(=O)C1N=Nc1ccc(Br)cc1 (stereo not drawn) | -30% | 0% | -3% | 21µM* | -7% | ?
NC(COCc1ccccc1)c1csc(Nc2ccc(C(=O)NCCO)cc2)n1 (stereo not drawn) | -4% | -1% | -7% | ? | 6% | ?
CCOC(=O)C(C)OC(=O)C1=C(C)NC(=O)NC1c1ccc2c(c1)OCO2 (stereo not drawn) | -13% | ? | 6% | 3.7µM* | 0% | 4.1µM*
O=C(Cn1nc(-c2ccccc2)nc1-c1ccccc1)OC1CCCCC1 | -21% | -30% | 5% | ? | -2% | 18µM*
Cc1cccc(N(CC(=O)N/N=C/c2ccc(C(=O)O)cc2)S(=O)(=O)c2ccccc2)c1C | 21% | 5% | 3% | 22% | 2% | ?
COc1ccccc1Cc1c(C(C)(C)C)nc2c3ccccc3ccn12 | -15% | ? | ? | 3.3µM* | 13µM* | 2.6µM*
O=C(Nc1nc(=O)c2ccccc2s1)c1ccc(Cl)cc1 | 7% | 33% | -8% | ? | 2% | ?
COc1cccc(Cn2c(=O)c(C)nc3cnc(N(C)C)nc32)c1 | nt | nt | nt | 16µM* | nt | ?
CC(C)CCn1c(Oc2ccccc2F)nc2c1c(=O)n(C)c(=O)n2C | -17% | 0% | nt | 18µM* | nt | ?
O=C(CNC(=S)N(Cc1ccccc1)Cc1ccccc1F)NCCc1ccc(Cl)cc1 | -31% | ? | 16µM* | 23µM* | 16µM* | ?
COc1ccc(NC(=O)COC(=O)C2CCN(S(=O)(=O)c3ccccc3)CC2)cc1Cl | -1% | -2% | 8% | 0% | 1% | 1%
CCCCNC(=O)C1CC(c2ccc(C(F)(F)F)cc2)=NO1 (stereo not drawn) | 2% | ? | 7% | 18µM* | 10% | 9.2µM*
N#CC1=C(C=Nc2ccccc2O)CCC1 | -5% | -17% | 0% | 1% | -10% | -10%
c1ccc2c(c1)CCN(c1ncnc3c1[nH]c1ccccc13)C2 | -61% | ? | ? | 4.6µM* | ? | 4.6µM*
COCCn1c(=O)c(-c2cccc(C#N)c2)nc2cnc(N3CCN(C)CC3)nc21 | nt | nt | nt | -6% | nt | 0%
Cc1cc(C)c(OCC(=O)OCC(=O)N2CCCc3ccccc32)c(C)c1 | 4% | -2% | 13% | -5% | 8% | -11%
CCN1C(Nc2ccccc2)=NC[C@@H]1C | -6% | 7% | -1% | 10% | 4% | 8%
SMILES | HepG2 viability | TGFb inhibitor | HT1080-NT tox | DT40 TDP1 CPT | HT1080 IDH1KD tx | DT40 TDP1 no CPT
CCCOc1ccc(-c2nonc2NC(=O)c2oc3ccc(C)cc3c2C)cc1OCCC | -5% | 0% | nt | 9.2µM* | nt | ?
CC(=O)Nc1ccc(-c2ccnc3c2CC(C(=O)NCC2CCOCC2)O3)cc1 (stereo not drawn) | -5% | -6% | ? | 4.6µM* | ? | 4.1µM*
O=C(CNC(=S)NC(=O)c1cccs1)c1ccccc1 | -32% | -4% | 14% | 16µM* | 10% | 15µM*
CCN1CCC(N(Cc2cccc(OC)c2)C(=O)Nc2ccc(C)cc2Cl)CC1 | -50% | 0% | nt | ? | nt | 18µM*
CCOC(=O)/C=c1\s/c(=C\c2ccc(-c3ccccc3)cc2)c(=O)n1CC(=O)NCc1ccc2c(c1)OCO2 | 0% | 0% | 0% | 9.2µM* | -2% | 9.2µM*
CCCC(=O)Nc1cc(C)cn(Cc2c(F)cccc2Cl)c1=O | -6% | 0% | -1% | -6% | -2% | -8%
O=C(N/N=C1\C(=O)c2cccc3cccc1c23)c1ccc(O)cc1 | -14% | -1% | 7% | ? | 18% | ?
CCOc1ccc(CCNC(=O)c2sc3ncccc3c2-n2c(C)ccc2C)cc1 | -29% | ? | nt | 13µM* | nt | 15µM*
CCc1ccc(CNC(=O)c2ccc(OC3CCN(C(C)=O)CC3)c(OC)c2)nc1 | 9% | -14% | -8% | -6% | 3% | 0%
